This passage reports Potency results from PubChem BioAssay (NCATS).

The nature of experiment [1]: qHTS of pediatric cancer cell lines to identify multiple opportunities for drug repurposing: Primary screen for U-2 OS cells (AID 1347096). Also: nearly all actives have a fitted effect of over 50% in size. Also: potency is read from the fitted curve at half-maximal effect. An outline of the steps: (§1)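 Viability after 48 h compound treatment at 37C, 500-1,000 cells/well, read as ATP luminescence with CellTiter-Glo. Primary screens used 11-point (MIPE, 0.78 nM-46 µM) or 8-point (NPC, 0.59 nM-46 µM) final concentrations; follow-up screens used 11-point dilutions.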
Background: qHTS replaces the single test concentration by a dilution series.

Experiment [2] in a line: qHTS of pediatric cancer cell lines to identify multiple opportunities for drug repurposing: Primary screen for Saos-2 cells (AID 1347097). Also: nearly all actives have a fitted effect of over 40% in size. Also: potency is read from the fitted curve at half-maximal effect. In outline: (§2)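 Primary screen of approved and investigational compounds on cells in growth media at 37 degrees C, 5% CO2. MIPE set at 11-point and NPC set at 8-point dilutions; viability scored by ATP-based luminescence at 48 hours.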

Experiment [3] in a line: qHTS of pediatric cancer cell lines to identify multiple opportunities for drug repurposing: Primary screen for SK-N-SH cells (AID 1347098). Also: nearly all actives have a fitted effect of over 65% in size. Also: potency is read from the fitted curve at half-maximal effect. In outline:
(§3)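 Cells (500-1,000/well) rested 5 h, then received compounds for 48 h; metabolically active cells were measured by CellTiter-Glo luminescence. Final concentrations spanned up to 46 µM (MIPE, 11-point) or 0.59 nM-46 µM (NPC, 8-point) in primary screens, 11-point in follow-ups.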

Experiment [4] is described as follows: qHTS of pediatric cancer cell lines to identify multiple opportunities for drug repurposing: Primary screen for LAN-5 cells (AID 1347100). Also: potency is read from the fitted curve at half-maximal effect. In outline: as §1
Experiment [5] in a line: qHTS of pediatric cancer cell lines to identify multiple opportunities for drug repurposing: Primary screen for BT-12 cells (AID 1347101). Also: nearly all actives have a fitted effect of over 25% in size. Also: potency is read from the fitted curve at half-maximal effect. An outline of the steps:
as §3

Experiment [6] can be described thus: qHTS of pediatric cancer cell lines to identify multiple opportunities for drug repurposing: Primary screen for Rh18 cells (AID 1347102). Also: nearly all actives have a fitted effect of over 65% in size. Also: potency is read from the fitted curve at half-maximal effect. An outline of the steps:
as §1

Experiment [7] in a line: qHTS of pediatric cancer cell lines to identify multiple opportunities for drug repurposing: Primary screen for OHS-50 cells (AID 1347103). Also: nearly all actives have a fitted effect of over 40% in size. Also: potency is read from the fitted curve at half-maximal effect. In outline:
as §3

A short description of experiment [8]: qHTS of pediatric cancer cell lines to identify multiple opportunities for drug repurposing: Primary screen for RD cells (AID 1347104). Also: nearly all actives have a fitted effect of over 55% in size. Also: potency is read from the fitted curve at half-maximal effect. An outline of the steps: as §2
A short description of experiment [9]: qHTS of pediatric cancer cell lines to identify multiple opportunities for drug repurposing: Primary screen for MG 63 (6-TG R) cells (AID 1347105). Also: nearly all actives have a fitted effect of over 50% in size. Also: potency is read from the fitted curve at half-maximal effect. An outline of the steps:
as §2

Experiment [10] can be described thus: qHTS of pediatric cancer cell lines to identify multiple opportunities for drug repurposing: Primary screen for control Hh wild type fibroblast cells (AID 1347106).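 Also: series mostly up to about 46 µM; a drop in luminescence marks cytotoxicity and a rise apparent proliferation; nearly all actives have a fitted effect of over 55% in size.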 An outline of the steps: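 Cells (500-1,000/well) in growth media were settled 5 h at 37 degrees C, then given compounds for 48 h. Viability was read as CellTiter-Glo luminescence. Primary runs used MIPE at 11 points (0.78 nM-46 µM) and NPC at 8 points (0.59 nM-46 µM); follow-ups used 11 points.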

A short description of experiment [11]: qHTS of pediatric cancer cell lines to identify multiple opportunities for drug repurposing: Confirmatory screen for NB1643 cells (AID 1347109). Also: nearly all actives have a fitted effect of over 45% in size. Also: potency is read from the fitted curve at half-maximal effect. In outline: as §1
Experiment [12] in a line: qHTS of pediatric cancer cell lines to identify multiple opportunities for drug repurposing: Confirmatory screen for SK-N-MC cells (AID 1347111).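 Also: cells exposed to compound for 48 h before the readout; nearly all actives have a fitted effect of over 70% in size.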 Also: potency is read from the fitted curve at half-maximal effect. An outline of the steps: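 SK-N-MC cells at 500-1,000 cells/well in growth media were pre-incubated 5 h, then exposed to compounds at 11-point dilutions for 48 h at 37 degrees C, 5% CO2. Viability was read as CellTiter-Glo luminescence.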

Experiment [13] is described as follows: qHTS of pediatric cancer cell lines to identify multiple opportunities for drug repurposing: Confirmatory screen for BT-12 cells (AID 1347112). Also: nearly all actives have a fitted effect of over 55% in size. Also: potency is read from the fitted curve at half-maximal effect. In outline: as §1
Experiment [14] in a line: qHTS of pediatric cancer cell lines to identify multiple opportunities for drug repurposing: Confirmatory screen for LAN-5 cells (AID 1347113). Also: nearly all actives have a fitted effect of over 65% in size. Also: potency is read from the fitted curve at half-maximal effect. In outline:
as §1

The nature of experiment [15]: qHTS of pediatric cancer cell lines to identify multiple opportunities for drug repurposing: Confirmatory screen for DAOY cells (AID 1347114). Also: nearly all actives have a fitted effect of over 65% in size. Also: potency is read from the fitted curve at half-maximal effect. An outline of the steps:
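Viability measured as metabolically active cells via CellTiter-Glo luminescence following 48 hours of compound exposure, 11-point dilutions in confirmatory testing. 500-1,000 cells/well plated 5 hours before dosing; controls were DMSO and 2.3 µM bortezomib.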

Experiment [16] is described as follows: qHTS of pediatric cancer cell lines to identify multiple opportunities for drug repurposing: Confirmatory screen for NB-EBc1 cells (AID 1347115). Also: nearly all actives have a fitted effect of over 45% in size. Also: potency is read from the fitted curve at half-maximal effect. In outline:
as §1

Experiment [17] can be described thus: qHTS of pediatric cancer cell lines to identify multiple opportunities for drug repurposing: Primary screen for Rh30 cells (AID 1347107). Also: series mostly up to about 46 µM; nearly all actives have a fitted effect of over 75% in size. An outline of the steps:
as §1

Experiment [18] can be described thus: qHTS of pediatric cancer cell lines to identify multiple opportunities for drug repurposing: Primary screen for NB1643 cells (AID 1347099). Also: potency is read from the fitted curve at half-maximal effect; nearly all actives have a fitted effect of over 50% in size. An outline of the steps:
as §2

Experiment [19] in a line: qHTS of pediatric cancer cell lines to identify multiple opportunities for drug repurposing: Primary screen for Rh41 cells (AID 1347108).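 Also: series mostly up to about 46 µM; luminescence drop marks cytotoxic hits; nearly all actives have a fitted effect of over 70% in size.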 In outline: as §2

Values joined by “and” are separate entries in the source; they are usually repeats but may differ in a detail not shown here. Equal entries are not always repeated. Results filed as inconclusive are left out. Active and inactive are the calls of the source. Calls follow the shape of the dose curve; as a rule, active = well fitted curve in the direction sought with a large enough effect; inconclusive = small, poorly fitted or top-dose-only effect, or another doubt; inactive = no such curve, though single readings can be large; an effect the other way counts as inactive or inconclusive.

Take `CO[C@@]12[C@H](COC(N)=O)C3=C(C(=O)C(C)=C(N)C3=O)N1C[C@@H]1N[C@@H]12`: the Potency entry in experiment [1], in [2] and in experiment [10] was “inactive” each time. Moreover, the Potency in [3] was 1.72 µM (active) and 8.57 µM (active); in experiment [4], 335 nM (active) and 1.05 µM (active); in experiment [5] it was 3.47 µM (active) and 3.06 µM (active); in experiment [6], 18.7 µM (active); in experiment [7], 3.85 µM (active); in [8] it was 18.8 µM (active) and 18.7 µM (active). Moreover, the Potency was 14.8 µM (active) in experiment [9]; 1.04 µM (active) in [11]; 2.08 µM (active) in [12]; 16.5 µM (active) in [13]; 1.31 µM (active) in experiment [14]; 14.7 µM (active) in [15]. For the same compound, the Potency in [16] was 1.31 µM (active).

`CC(C)(Sc1cc(C(C)(C)C)c(O)c(C(C)(C)C)c1)Sc1cc(C(C)(C)C)c(O)c(C(C)(C)C)c1`: the Potency entry in experiment [1], in [2], in experiment [3], in experiment [4], in [5] and in experiment [6] was “inactive” each time. For the same compound, the Potency result in experiment [8], in experiment [9], in experiment [10] and in [17] was “inactive” in each case.

For the compound `CC(C)(C)C(=O)OCOP(=O)(COCCn1cnc2c(N)ncnc21)OCOC(=O)C(C)(C)C`, the Potency result in [1], in experiment [6], in [9], in experiment [10], in [17] and in [15] was “inactive” each time. The Potency was 26.6 µM (active) and 23.5 µM (active) in experiment [2]; 15.4 µM (active) and 27.1 µM (active) in experiment [3]; 16.6 µM (active) in experiment [4]; 11 µM (active) and 17.2 µM (active) in experiment [5]; 23.5 µM (active) in [8]; 8.27 µM (active) in [11]. For the same compound, the Potency in experiment [12] was 0.329 µM (active); in experiment [13] it was 16.5 µM (active); in experiment [14], 9.27 µM (active); in [16], 8.27 µM (active).

`N[C@@H](Cc1ccc(O)c(O)c1)C(=O)O`: the Potency result in experiment [1], in experiment [2], in [3], in [4], in [5] and in [6] was “inactive” in each case. The Potency result in experiment [8], in experiment [9], in experiment [10] and in experiment [17] was “inactive” each time.

With `CC1CC2C3CCC4=CC(=O)C=C[C@]4(C)[C@@]3(F)[C@@H](O)C[C@]2(C)[C@@]1(O)C(=O)CO` (stereo partly specified), the Potency entry in experiment [1], in [2], in experiment [3], in [4], in experiment [6] and in experiment [7] was “inactive” throughout. The Potency result in experiment [9], in [10], in experiment [12], in experiment [13], in experiment [14] and in experiment [15] was “inactive” throughout. Also, in experiment [16], the Potency result was “inactive”.

Take `CC1=CC(=O)c2ccccc2C1=O`: the Potency entry in experiment [1], in experiment [5], in [6], in experiment [9], in experiment [10] and in experiment [17] was “inactive” throughout. The Potency is 18.7 µM (active) in experiment [2]; 21.7 µM (active) in experiment [3]; 16.8 µM (active) and 23.5 µM (active) in experiment [4]; 18.7 µM (active) in experiment [8].

Consider `COc1cc(NCc2ccc3nc(N)nc(N)c3c2C)cc(OC)c1OC`, for which the Potency was 3.72 µM (active) in experiment [1]; 11.8 µM (active) in [2]; 14.8 µM (active) in experiment [18]; 16.6 µM (active) in experiment [4]; 2.17 µM (active) and 55 nM (active) in experiment [5]; 19.3 µM (active) in experiment [7]. Further, the Potency in [8] is 4.18 µM (active) and 119 nM (active); in experiment [11] it was 9.27 µM (active); in experiment [12], 0.657 µM (active); in experiment [13], 3.29 µM (active); in experiment [14], 18.5 µM (active). Also, the Potency result in experiment [6], in [9], in [10] and in [15] was “inactive” throughout.

As to `Cc1ccnc2c1NC(=O)c1cccnc1N2C1CC1`, the Potency result in experiment [1], in [2], in experiment [4], in [5], in experiment [6] and in [8] was “inactive” throughout. In addition, the Potency result in experiment [9], in [10] and in experiment [17] was “inactive” in each case.

Consider `C[C@@H](CN1CC(=O)NC(=O)C1)N1CC(=O)NC(=O)C1`, for which the Potency entry in experiment [1], in [2], in [3], in [5], in [6] and in experiment [7] was “inactive” each time. Also, the Potency result in experiment [9], in [10], in experiment [17], in [19], in [11] and in experiment [12] was “inactive” throughout. Moreover, the Potency result in experiment [13], in experiment [14], in experiment [15] and in experiment [16] was “inactive” each time. Moreover, the Potency in experiment [4] is 4.18 µM (active).

Regarding `CN1CCCC(n2nc(Cc3ccc(Cl)cc3)c3ccccc3c2=O)CC1` (stereo unspecified), the Potency is 9.35 µM (active) in [1]; 2.35 µM (active) in experiment [2]; 27.3 µM (active) and 4.82 µM (active) in experiment [3]; 0.662 µM (active) in experiment [4]; 2.73 µM (active) in experiment [5]; 1.48 µM (active) in experiment [6]. The Potency was 5.9 µM (active) in experiment [8] and 23.3 µM (active) in experiment [12]. Further, the Potency result in experiment [17] and in [16] was “inactive” throughout.
